Experimental data reported in PubChem BioAssay AID624288 (National Center for Advancing Translational Sciences (NCATS), 2012).
Out of some 340,000 compounds screened, about 1,400 (0.41%) were called active. Entries that show only a call come without a potency. About 4% were inconclusive and are not listed. The call rests on the fitted dose curve; cell line not stated here. The full list was thinned out, with actives kept by preference.

Test: qHTS for Antagonists of gsp, the Etiologic Mutation Responsible for Fibrous Dysplasia/McCune-Albright Syndrome: qHTS; further: nearly all actives have a fitted effect of over 65% in size
Conditions: gsp-mutant cells, cAMP HTRF, 30 min; series mostly up to 76.9 µM
Method in brief: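 Cells, 2000/well, grown 16–24 h in DMEM 10% FBS with 0.5 mg/ml G418, then compounds plus […] (300 uM addition stock), 30 min at 37C. cAMP read by HTRF (cAMP-d2 and anti-cAMP antibody-K in lysis buffer) after 30 min RT.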
Potency means the concentration at half of the fitted maximal effect.

Compound	Potency
O=S1(=O)CSCS(=O)(=O)C1	inactive
CC(=O)N(C1=C(Cl)C(=O)c2ccccc2C1=O)c1ccc(C(=O)O)cc1	50.1 µM (active)
CN(CC(=O)O)S(=O)(=O)c1ccc2oc3ccccc3c2c1	inactive
O=C(CCC(=O)N1CCN(S(=O)(=O)c2ccc(Cl)cc2)CC1)NCc1cccc(C(F)(F)F)c1	35.5 µM (active)
CCOc1cc(C(=O)N(Cc2ccccc2)c2ccc(C)cc2)ccc1OCC(=O)N1CCOCC1	inactive
O=C(Nc1ccc2ccccc2c1)Nc1ccc2snnc2c1	31.6 µM (active)
Nc1nonc1-n1nnc(C(=O)N/N=C/C2CCCCC2)c1-c1ccccc1	inactive
Cc1nn(-c2ccc([N+](=O)[O-])cc2)c(N)c1-c1ccccc1	inactive
CC(NC(=O)CCC(=O)N1CCN(S(=O)(=O)c2ccc(Cl)cc2)CC1)c1ccccc1 (stereo not drawn)	inactive
COc1ccc2nc(N3C(=O)C(O)=C(C(=O)c4ccco4)C3c3ccco3)sc2c1 (stereo not drawn)	inactive
COc1cc(/C=C/CNC[C@H]2O[C@@H](n3cnc(C(N)=O)n3)[C@H](O)[C@@H]2O)ccc1O	inactive
O=C(NCCc1ccccc1)c1cccc(NC(=O)c2ccccc2)c1	inactive
CC(=O)Nc1ccc(NC(=O)CSc2nnc(C3CC3)n2-c2ccccc2)cc1	inactive
COc1ccc(/C=C/C(=O)c2ccc(NS(=O)(=O)c3ccc(C)cc3)cc2)cc1O	inactive
O=C(O)c1ccc(Cn2cnc3c(=S)nc[nH]c32)cc1	inactive
CC(=O)OCC(COC(C)=O)OC(C)=O	35.5 µM (active)
Cc1ccc(S(=O)(=O)N2CCC(C(=O)N3CCCCCCC3)CC2)cc1	inactive

Compound	Potency
c1ccc(CCc2ccccn2)cc1	inactive
O=c1ccn([C@@H]2O[C@H](CNS(=O)(=O)c3cc4ccccc4s3)[C@@H](O)[C@H]2O)c(=O)[nH]1	inactive
O=C(NN=Cc1ccc([N+](=O)[O-])cc1)C1CC1	inactive
Cc1cc(C)c2oc(C(=O)Nc3ccc(S(=O)(=O)Nc4nccc(C)n4)cc3)cc(=O)c2c1	inactive
O=C(Nc1c(Br)cc2c(c1Br)Cc1cc([N+](=O)[O-])ccc1-2)C(Cl)Cl	inactive
C(=N\N1CCN(c2ccccn2)CC1)/C1=C(N2CCOCC2)C(=C/c2ccccc2)/CC1	inactive
CSc1nsc(NC(=O)Nc2ccccc2)n1	inactive
O=C(OC12CC3CC(CC(C3)C1)C2)c1ccc(NCc2cc(O)ccc2O)cc1	inactive
CN(C(=O)c1cccc(NC(=O)Cc2ccc(NC(=O)C3CCCN(C(=O)C4CCCC4)C3)cc2)c1)C1CCC1 (stereo not drawn)	inactive
CCCc1cc(=O)n2[nH]c(C)c(-c3ccc(Cl)cc3)c2n1	inactive
Cc1[nH]n(-c2cccc(Cl)c2)c(=O)c1-c1ccc(Cl)cc1	28.2 µM (active)
Cc1ccc(SCC(=O)N2CCN(c3ccc(F)cc3)CC2)cc1	inactive
O=C1[C@@H]2C(c3cccnc3)=NO[C@@H]2C(=O)N1c1ccc(Cl)cc1Cl	11.2 µM (active)
COC(C[C@H](O)CC(=O)[C@@H](C)OCc1ccccc1)OC	inactive
N#CC1=C(N)Oc2cc(N)ccc2C1c1ccccc1 (stereo not drawn)	inactive
COc1ccccc1C1/C(=C(/O)c2ccc(OC(C)C)cc2)C(=O)C(=O)N1c1cc(C)on1 (stereo not drawn)	28.2 µM (active)
